Screening data deposited in PubChem by National Center for Advancing Translational Sciences (NCATS).
Pf Dd2 growth = inhibitors of Plasmodium falciparum Dd2 growth; Potency, µM (titrated, usually from 28.9 µM), without a hit: at the top dose activity, negative = inhibition, usual class: inhibitors; hit rate 4.3% among 120,000; P. falciparum Dd2 growth, SYBR Green, 72 h; active = well fitted inhibition curve with a large enough effect;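 note: plate controls were DMSO vehicle for no effect and reference drug for full effect; nearly all actives have a fitted effect of over 65% in size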
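Readout: SYBR Green fluorescence, 485 nm excitation, 535 nm emission, after ~16 h lysis at 37C. Before that, Dd2-infected red cells (2.5% hematocrit) grew 72 h with compound, 29 uM top final concentration.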
Active calls of the source: *; i = inactive; [ ] = dose if it differs, or a comment. Many of the other results were omitted from the sample, so hits are more common in it than they were. Potency is the fitted concentration of half-maximal effect.

SMILES	Pf Dd2 growth
Cc1nc(-c2ccccc2)n(Cc2nc(-c3ccc(Cl)cc3)oc2C)c(=O)c1CCO	i
CN1CCN(c2ccc(-c3cc4c(ccn4C)c(C(=O)NCc4cccnc4)n3)cc2)CC1	6.31µM*
COCC1CN(C2CCC2)CC12CCN(C(=O)Cc1ccccc1OC)CC2 (configuration not stated)	12.6µM*
O=C(NCCCn1ccnn1)c1cccc(S(=O)(=O)N2CCOCC2)c1	1.1%
O=C(C1CCC(O)CC1)N1CCCC(CCc2ccccc2C(F)(F)F)C1 (configuration not stated)	-20.6%
CCOc1ncccc1C(=O)N(C)Cc1nc(-c2ccccc2)no1	-17.4%
COCCN1CCCC2(CCN(c3nc4c(c(=O)[nH]c(=O)n4C)n3C)C2)C1=O (configuration not stated)	-3.6%
Cc1ccccc1Nc1c(-c2ccc(Cl)s2)nc2cccc(C)n12	-18.8%
C[C@@H]1CN(C(=O)c2ccccc2C#N)CC[C@@]1(O)C1CCOCC1	1.2%
Cc1ccc2nc(C3CCN(CC4CCCC4)CC3)[nH]c(=O)c2c1	11.5%[44.1 µM]
Cc1nc(-c2ccc(F)cc2)cc([C@H]2CN3CC[C@H]2C[C@@H]3CNS(=O)(=O)Cc2ccccc2)n1	i
COc1ccc(C(C)NC(=O)c2nnn3cc(C)[nH]c(=O)c23)cc1 (configuration not stated)	-6.5%
Fc1ccc2nc(CO[C@H]3CN(Cc4cccnc4)C[C@H]3F)[nH]c2c1	-20.3%[44.1 µM]
O=C1Nc2ccc(-c3ccc4c(c3)OCO4)cc2C(=O)N2CCN(C(=O)C3CCCC3)C[C@@H]12	i
CN(Cc1ncc[nH]1)C(=O)C1CCC(=O)N(CCN2CCOCC2)C1 (configuration not stated)	22.3%
Cn1nc(-c2ccccc2)cc1[C@H]1CN2CC[C@H]1C[C@@H]2CNS(=O)(=O)c1cccs1	-12.9%[44.1 µM]
COc1ccc(-n2c(-c3ccc(C)cc3)cc3c2CC(C)(C)CC3=O)c(OC)c1	12.6µM*
COc1ccccc1-c1cc([C@H]2CN3CC[C@H]2C[C@@H]3COC(=O)Nc2cccc(C(C)=O)c2)nc(C)n1	-3.9%
CS(=O)(=O)N1CCC(OC2CCN(C(=O)Nc3ccccc3Cl)CC2)CC1	34.6%
CN1C(=O)C2(CCN(S(=O)(=O)c3ccc(F)cc3)C2)c2ccccc21 (configuration not stated)	-29.4%
O=C1CN=C(c2ccccc2)c2cc(Cl)ccc2N1Cc1ccc(Cl)cc1	8.91µM*
CCc1nncn1C1CCN(S(=O)(=O)c2ccccc2C)CC1	i
COc1ccccc1-c1cc([C@H]2CN3CC[C@H]2C[C@@H]3CNC(=O)CCC(=O)O)nc(C)n1	2.5%
CCC(CC)c1cc([C@H]2CN3CC[C@H]2C[C@@H]3CNC(=O)c2cc(OC)c(OC)c(OC)c2)nc(-c2ccncc2)n1	-47.6%
CCc1ccc(N2CC(c3noc(-c4ccc(OC)nc4OC)n3)CC2=O)cc1 (configuration not stated)	17.5%
SMILES	Pf Dd2 growth
Cc1cc(C)n(CC(=O)N2CC(F)(F)C[C@H]2c2nc(C3CC3)no2)n1	20.1%
Cc1cccc(CN2CCCn3nc(C)c(-c4ccccc4-c4ccccc4)c32)n1	-15.9%[44.1 µM]
O=C(CC1CC1)N1CCC(Oc2cnc3c(ccn3-c3cncnc3)c2)CC1	i
Cc1ccc(CNC(=O)c2c[nH]c3ccc(S(=O)(=O)N4CCOCC4)cc3c2=O)cc1	-21.7%
O=C1N(c2ccccc2)c2ccccc2C12CCN(Cc1ccccc1)C2 (configuration not stated)	11.2µM*
COC(=O)c1ccc(NC(=O)C(C)Sc2nc(=O)cc(N)n2CCc2ccccc2)cc1 (configuration not stated)	11.2µM*
Cc1ccc(N2CCC(NC(=O)c3ccc(N(C)C)cc3)C2=O)cc1C (configuration not stated)	-9.9%
CC(C)Nc1ccc2nnc(C3CCC3)n2n1	92.5%
N#Cc1ccc(O[C@@H]2COCC[C@H]2NC(=O)Cn2nnnc2N)cc1	-10.9%
COc1cc(CN2CCN(S(=O)(=O)c3ccccc3)CC2)cc(OC)c1O	-7.6%
O=C([C@@H]1C[C@H](F)CN1S(=O)(=O)Cc1ccccc1)N1CCCCC1	18.3%
COc1ccc(CC(=O)N2CCC(Cc3nc(-c4ccc(OC)cc4)no3)CC2)cc1	i
COc1cncc(N2CC3(COCC(=O)N(Cc4cccc(OC(F)(F)F)c4)C3)C2)c1	i
COC(=O)c1ccc2nc(CO[C@H]3CN(Cc4ccc(C(F)(F)F)cc4)C[C@H]3F)[nH]c2c1	-9.5%
O=C(O)C1CCCN(c2cn[nH]c(=O)c2)C1 (configuration not stated)	-6.7%
COCC(=O)N[C@@H]1CN(Cc2ccc(C#N)cc2)C[C@H]1CO	-14.3%
COc1ccc(-c2noc(CC3CCN(C(=O)c4ccc5c(c4)OCO5)CC3)n2)cc1	11.2µM*
Cc1ccccc1-c1nn(-c2ccc(F)cc2F)cc1CN1CCCC1CCO (configuration not stated)	7.94µM*
CC[C@H]1CN2CC[C@H]1C[C@@H]2CNS(=O)(=O)c1ccccc1	i
Cc1ccc(C2(O)CCN(C(=O)C(N)CC3CCCC3)CC2)nc1 (configuration not stated)	-21.5%
F[C@@H]1CN(Cc2ccc(C(F)(F)F)cc2)C[C@@H]1OCc1nc2ccccc2[nH]1	-6.1%[44.1 µM]
CCC(CC)c1cc([C@H]2CN3CC[C@H]2C[C@@H]3CNS(=O)(=O)c2cccs2)nc(-c2ccncc2)n1	1.12µM*
CC(C)CC(=O)N1CCC2(CC1)NCCc1c2[nH]c2ccccc12	-15.0%
COc1ccc(Cl)cc1-c1ccc2c(c1)C(=O)N1CCN(C(=O)C3CC3)C[C@@H]1C(=O)N2	12.6µM*
COc1ccc(CN2CCC3(CC2)C(=NC2CCCCC2)NC(=O)N3c2cccc(OC)c2)cc1	-15.0%
SMILES	Pf Dd2 growth
CC(=O)c1cccc(NC(=O)OC[C@H]2C[C@@H]3CCN2C[C@@H]3c2cc(C3CCCC3)nc(-c3ccncc3)n2)c1	-48.0%
Cc1ccc2nc(CO[C@H]3CN(Cc4ccc(C(F)(F)F)cc4)C[C@H]3F)[nH]c2c1	8.91µM*
O=C(O)c1cccc2c1CCN2C(=O)c1ccc(F)cc1	8.0%
COc1ccc(-c2cc(N3CCCN(C(=O)c4ccc(C)nc4)CC3)n[nH]2)cc1	i
COc1ccc(CN2C(=O)CO[C@H](c3ccc(NC(=O)c4cccs4)cc3)[C@H]2CO)cc1	-14.9%
COc1ccc2nc(N(Cc3cccnc3)C(=O)C3CCCCC3)sc2c1	2.51µM*
CN1C(=O)C2(CCN(Cc3cncs3)C2)c2ccccc21 (configuration not stated)	i
O=C(CCCn1ccnc1)N1CCC2(CCCN(C3CCCC3)C2=O)C1 (configuration not stated)	4.7%
COCCn1c(C)cc(O)c(C(c2ccc(F)cc2)N2CCN(c3ccccc3)CC2)c1=O (configuration not stated)	i
COc1ccc(CNC(=O)C2CCN(c3nnc(C)c4c(C)n(-c5ccc(C)cc5)nc34)CC2)cc1	7.94µM*
CCc1ccccc1NC(=O)CCn1ccn2nc3c(c2c1=O)CCCC3	i
COCCNC(=O)C1COC2(CCC(C)CC2)N1C(=O)c1ccccc1C (configuration not stated)	-3.7%
